# High-throughput results from PubChem BioAssay.
# ALDH1A1 block: ALDH1A1 (human) enzyme inhibition. P00352. Purified ALDH1A1, NADH fluorescence, propionaldehyde substrate. Potency, µM (doses to about 75.3 µM), usual class: inhibitors. hit rate 7.3% among 220,000. AID 1030; active = well fitted inhibition curve with a large enough effect, not every such curve was filed as active; inconclusive = small, poorly fitted or top-dose-only effect, or another doubt; inactive = no such curve, though single readings can be large or run the other way
# RORg inh: blocks mouse ROR gamma transcriptional activity | P51450 | Drosophila S2 Gal4-RORgamma UAS-luciferase reporter, 20 h | Potency, µM (highest dose often 53.6 µM), most hits filed as inhibitors | hit rate 5.4% among 310,000 | AID 2551; note: nearly all actives have a fitted effect of over 60% in size
# Target sequence (P51450 whole entry, looked up, the tested form may be a part): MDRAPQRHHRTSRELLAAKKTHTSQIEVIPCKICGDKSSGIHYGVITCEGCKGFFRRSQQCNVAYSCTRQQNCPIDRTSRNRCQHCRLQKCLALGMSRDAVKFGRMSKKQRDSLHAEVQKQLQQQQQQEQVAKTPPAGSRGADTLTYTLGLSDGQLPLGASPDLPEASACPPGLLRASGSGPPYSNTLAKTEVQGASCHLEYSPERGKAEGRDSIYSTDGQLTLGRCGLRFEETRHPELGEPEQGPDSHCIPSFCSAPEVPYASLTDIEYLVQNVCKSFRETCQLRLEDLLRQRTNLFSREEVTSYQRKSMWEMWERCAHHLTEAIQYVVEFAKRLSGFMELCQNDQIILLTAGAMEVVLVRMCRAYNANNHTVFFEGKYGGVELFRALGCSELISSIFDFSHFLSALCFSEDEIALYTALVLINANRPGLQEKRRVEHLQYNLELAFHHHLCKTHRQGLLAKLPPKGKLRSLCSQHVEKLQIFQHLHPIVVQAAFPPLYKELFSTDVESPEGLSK
#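 Luciferase reporter read in Schneider cells carrying Gal4-RORγ (mouse) and UAS-Photinus luciferase; cells given compound 1 h before 700 uM copper sulfate induction, then incubated 20 h at ambient temperature.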
# VP16 counter: inhibits Gal4-VP16 luciferase reporter, ROR gamma counter-screen. Drosophila S2 Gal4-VP16 UAS-luciferase, luminescence, 20 h. Potency, µM (top dose mostly 53.6 µM), hits mostly inhibitors. hit rate 3.5% among 310,000. AID 2546;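 note: Gal4-VP16 expression switched on by copper sulfate through the metallothionein promoter; nearly all actives have a fitted effect of over 50% in size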
# PLK1 PBD inh: PLK1 (human) polo-box domain binding inhibition. P53350. Plk1 PBD binding of FITC phosphopeptide, fluorescence polarization. Potency, µM, hits mostly inhibitors. hit rate 2.8% among 360,000; note: series mostly up to about 57 µM; nearly all actives have a fitted effect of over 65% in size
# Sfp inh: inhibitors of Bacillus subtilis Sfp phosphopantetheinyl transferase; Q9F4F7; Biochemical Sfp PPTase activity, qHTS; Potency, µM, usual class: inhibitors; hit rate 3.5% among 310,000; AID 1490;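 note: the enzyme is Sfp with the accession as filed and its product quenches rhodamine fluorescence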
#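 After 15 min at room temperature with compound, 15 nM Sfp received 5 uM rhodamine-CoA plus 12.5 uM BHQ-2-ybbR (50 mM Hepes pH 7.6, 10 mM MgCl2). Rate came from the fluorescence difference over 30 min, ex 525/em 598 nm.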
# Hits are given with their value; i = inactive; ? = inconclusive; nt = no result shown; [ ] = another dose, or the depositor's remark. Compounds with a hit are over-represented: about 12% of the library has one in this group of screens. Unless noted, calls come from the whole dose curve; as a rule, active = well fitted curve in the direction sought with a large enough effect; inconclusive = small, poorly fitted or top-dose-only effect, or another doubt; inactive = no such curve, though single readings can be large; an effect the other way counts as inactive or inconclusive.
SMILES,ALDH1A1 block,RORg inh,VP16 counter,PLK1 PBD inh,Sfp inh
COc1ccc(/C=C2\SC(N)=NC2=O)cc1Cl,nt,i,i,i,i
C=CCn1c(CNC(=O)c2ccco2)nnc1SCC(=O)N1c2ccccc2Sc2ccccc21,0.56µM,i,i,i,i
CCCOC(=O)c1ccc(NC(=O)C2C3C=CC(O3)C2C(=O)O)cc1 (stereo not drawn),1.78µM,i,?,i,79.4µM
C[C@@H]1CN([C@H](C)CO)C(=O)c2c(c3ccccc3n2C)-c2ccccc2CO[C@@H]1CN(C)S(=O)(=O)c1cccs1,nt,nt,nt,i,nt
O=C(/C=C/Nc1ccc(Oc2ccccc2)cc1)c1ccco1,i,i,i,i,50.1µM
CNC(=O)C[C@@H]1C(=O)N(c2ccc(Br)cc2)CC1(C)C,nt,nt,nt,i,nt
CC1(C)Cc2c(sc3nc(-c4ccccc4)n(N)c(=O)c23)CO1,i,i,i,i,i
CNc1ccccc1C(C)(C)c1cc(-c2cccc(Br)c2)no1,i,?,15.8µM,i,i
Cc1ccc(S(=O)(=O)Nc2cccnc2Oc2ccc(Cl)cc2)cc1,0.02µM,?,i,i,i
O=C(O)CCC(=O)Nc1ccc(N2CCCCCC2)cc1,11.2µM,2.51µM,i,i,22.4µM
O=C(CN1CCCc2ccccc21)NC(=O)NCc1ccco1,i,?,i,i,35.5µM
O=S(=O)(N/N=C\c1ccc(-c2ccccc2Cl)o1)c1ccccc1,i,?,?,i,44.7µM
O=c1c2cn[nH]c2[nH]c(=S)n1-c1ccccc1,?,i,i,i,14µM
COc1ccc2oc(=N)c(C(=O)Nc3ccccc3Cl)cc2c1,nt,i,i,i,i
CCOc1cc(/C=C2/C(=O)NN(c3cccc(Cl)c3)C2=O)ccc1O,nt,i,?,?,i
S=C(NCc1ccc(Cl)cc1Cl)NC1CCCCC1,?,5.62µM,15.8µM,i,i
COc1ccc(C)cc1NC(=O)c1nnn(Cc2cccc(F)c2)c1N,?,i,i,38µM,i
O=C1CCCCCN1Cc1ccccc1,i,i,i,30µM,i
CC(=O)N[C@@H](CCC(=O)O)C(=O)O,nt,i,i,nt,i
CCOC(=O)COc1ccc2c(C)c(CCN(CC)CC)c(=O)oc2c1Cl,nt,i,i,nt,i
O=C(NCc1ccncc1)[C@@H]1CCCN1C(=O)[C@@H]1CCCN1C(=O)c1cccc2ccccc12,nt,nt,nt,i,nt
Cc1nn(-c2ccccc2)c(=S)n1-c1ccccc1,i,i,i,i,i
O=C(NCCc1c[nH]c2ccccc12)/C(=C\c1cccs1)NC(=O)c1ccccc1,i,i,i,27µM,i
CSCCC(C(=O)NCc1ccccc1)n1c(-c2ccc3c(c2)CCO3)nc2ccccc21 (stereo not drawn),nt,nt,nt,i,nt
CC(=O)OCCN1c2ccccc2Sc2cnccc21,nt,nt,nt,i,nt
SMILES,ALDH1A1 block,RORg inh,VP16 counter,PLK1 PBD inh,Sfp inh
CC(=O)SC1CC2=CC(=O)CC[C@]2(C)C2CC[C@@]3(C)[C@@H](CC[C@@]34CCC(=O)O4)C12 (stereo partly drawn),i,nt,nt,nt,nt
O=[N+]([O-])C1=CC=C2C(=NC3(CCCCC3)N2O)C1=NCCO,?,?,i,i,40µM
CCN(C(=O)c1ccc(Cl)c([N+](=O)[O-])c1)c1ccccc1,12.6µM,?,i,i,i
CO/N=C(\C(=O)N[C@@H]1C(=O)N2C(C(=O)[O-])=C(C[N+]3(C)CCCC3)CS[C@@H]12)c1csc(N)n1,i,i,i,nt,i
COc1cc(C(=O)N[C@H](C(=O)NC(C)C23CC4CC(CC(C4)C2)C3)C(C)C)cc(OC)c1OC (stereo partly drawn),i,i,i,i,i
Nc1ccc(-c2nc3ccc(N)cc3[nH]2)cc1,?,?,i,i,i
CCCc1cc(C(=O)N/N=C/c2cccn2C)cs1,nt,11µM,22µM,i,i
Nc1nc(SCC(=O)Nc2cccnc2Cl)n[nH]1,i,i,i,12µM,i
CCCCOCCCNC(=O)C[C@@H]1C[C@@]2(C(=O)OCC)CCCC=C2N(CCc2ccc(OC)c(OC)c2)C1=O,nt,nt,nt,i,nt
CN(C1=C(N2CCCCC2)C(=O)c2ccccc2C1=O)c1ccccc1,i,i,i,i,i
O=c1nc2ccccc2c2n1C[C@H](CN1CCN(c3ccccc3)CC1)N2,i,i,i,nt,i
COc1ccccc1N1CCN(S(=O)(=O)CCNC(=O)C23CC4CC(CC(C4)C2)C3)CC1,nt,i,i,i,i
COc1ccc(N2CCN(CCNC(=O)c3ccc4nc5ccccc5c(=O)n4c3)CC2)cc1,nt,i,i,i,i
COc1ccc(NC(=S)NCc2cccs2)cc1OC,i,13µM,i,i,i
Cc1cccc(NC(=S)NC(=O)C2CC2)c1,nt,7.94µM,?,nt,i
Cc1[nH]n(-c2ncc(-c3ccccc3)s2)c(=O)c1C(c1ccc(Cl)cc1)C(C#N)C#N (stereo not drawn),28µM,?,?,3.8µM,?
CC(C)CC(NC(=O)C(COC(C)(C)C)NC(=O)C(Cc1ccc(O)cc1)NC(=O)C(CO)NC(=O)C(Cc1c[nH]c2ccccc12)NC(=O)C(Cc1cnc[nH]1)NC(=O)C1CCC(=O)N1)C(=O)NC(CCCN=C(N)N)C(=O)N1CCCC1C(=O)NNC(N)=O (stereo not drawn),nt,i,i,nt,i
COCCNC(=O)C(=O)NCC1OCCN1S(=O)(=O)c1cc(F)ccc1F (stereo not drawn),nt,nt,nt,i,nt
O=C(COc1ccc(Cl)cc1)Nc1ncc([N+](=O)[O-])s1,i,?,?,i,i
CC1(C)CC(=O)C(C=Nc2ccc(NC3=C(C#N)C(=O)CC(C)(C)C3)cc2)=C(O)C1,7.1µM,i,i,i,i
CCOc1ccc(OCC(=O)Nc2cc(Cl)ccc2-n2cncn2)cc1,nt,nt,nt,i,nt
Nc1nc(N)[n+]([O-])c(N)c1NCO,i[13.5 µM],nt,nt,nt,nt
COc1ccccc1OCC(=O)NCCSCc1ccccc1Cl,i,i,i,27µM,i
COc1cccc(C(NC(C)=O)c2nc(-c3cccc(O)c3)cs2)c1 (stereo not drawn),nt,nt,nt,i,nt
O=C(O)c1ccc(CSc2nnc(-c3ccco3)n2-c2ccccc2)cc1,?,i,i,i,i
SMILES,ALDH1A1 block,RORg inh,VP16 counter,PLK1 PBD inh,Sfp inh
Cc1nc(-c2ccccc2O)n(S(=O)(=O)N(C)C)n1,i,i,i,?,i
Cc1ccc(/C=C2\SC(=S)N(c3cccnc3)C2=O)o1,nt,i,i,i,50µM
CC(C)(C)C(=O)Cn1ncc(N2CCOCC2)c(Cl)c1=O,nt,i,i,i,i
Cc1ccc(-c2cnc(C(O)c3cccc(Cl)c3)[nH]2)cc1 (stereo not drawn),nt,nt,nt,i,nt
COc1ccc(N2CCC(CNS(=O)(=O)c3cccc(C(F)(F)F)c3)C2)cc1 (stereo not drawn),8.91µM,i,i,i,i
COc1ccc(S(=O)(=O)/N=C2/NC(=O)/C(=C/c3ccco3)S2)cc1,22µM,i,i,i,i
CCOc1cc(/C=N/NS(=O)(=O)c2ccccc2)ccc1OS(=O)(=O)c1ccc(C)cc1,8.9µM,i,i,i,i
Cn1c(=O)[nH]c(=O)c2c1nc(N1CCC(Cc3ccccc3)CC1)n2Cc1ccccc1,10µM,?,?,i,i
O=C(NC(=S)NCc1cccnc1)c1cc(Br)ccc1Cl,nt,22.4µM,?,i,i
